# Reference: PubChem BioAssay (NCI)
# This is part of a sample that, as a whole, favours compounds with a hit. Of some 83,000 tested, about 20% had one in any assay.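 Single-concentration screen, 48 h exposure, 96-well plates. Endpoint: percent growth. Below 10 = active.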 Unmarked numbers belong to inactive results. The source made the active and inactive calls.
# Tests used:
# Experiment in all cases: NCI-60 one-dose screen, 48 h (100 = growth as untreated, 0 = no growth, -100 = all killed)
# NCI-H23 lung = conditions: 10 µM unless noted
# NCI-H226 lung = conditions: 10 µM unless noted
# NCI-H322M lung = conditions: 10 µM unless noted
# HOP-62 NSCLC = conditions: 10 µM unless noted
# NCI-H460 lung = conditions: 10 µM unless noted
# HOP-92 NSCLC = conditions: 10 µM unless noted
# NCI-H522 lung = conditions: 10 µM unless noted
# A549/ATCC NSCLC = conditions: 10 µM unless noted
# 786-0 renal = conditions: 10 µM unless noted
# COLO 205 colon = conditions: 10 µM unless noted
# DU-145 prostate = conditions: 10 µM unless noted
# K-562 leukemia = conditions: 10 µM unless noted
# MALME-3M melanoma = conditions: 10 µM unless noted
# MDA-MB-231 breast = conditions: 10 µM unless noted
# RXF 393 renal = conditions: 10 µM unless noted
# SF-268 CNS = conditions: 10 µM unless noted
# SF-295 CNS = conditions: 10 µM unless noted
# SF-539 CNS = conditions: 10 µM unless noted
# UACC-257 melanoma = conditions: 10 µM
# M14 melanoma = conditions: 10 µM unless noted
SMILES,growth (NCI-H23 lung),growth (NCI-H226 lung),growth (NCI-H322M lung),growth (HOP-62 NSCLC),growth (NCI-H460 lung),growth (HOP-92 NSCLC),growth (NCI-H522 lung),growth (A549/ATCC NSCLC),growth (786-0 renal),growth (COLO 205 colon),growth (DU-145 prostate),growth (K-562 leukemia),growth (MALME-3M melanoma),growth (MDA-MB-231 breast),growth (RXF 393 renal),growth (SF-268 CNS),growth (SF-295 CNS),growth (SF-539 CNS),growth (UACC-257 melanoma),growth (M14 melanoma)
COc1cc(/C=C/C(=O)c2ccc(NC(=O)CN3CCN(c4cc5c(cc4F)c(=O)c(C(=O)O)cn5C4CC4)CC3)cc2)cc(OC)c1OC,-35.6% (active),-9.81% (active),-7.05% (active),4.38% (active),-20% (active),-1.75% (active),-71.5% (active),-19.2% (active),-67.8% (active),-12.8% (active),2.17% (active),1.66% (active),31.4%,27.6%,-87.6% (active),-1.11% (active),-27.2% (active),-15.7% (active),30.8%,-14.1% (active)
CCCCCC(=O)OCc1ccccc1,102%,103%,102%,97%,109%,96.3%,85.7%,106%,96.9%,106%,103%,84.9%,85.9%,109%,105%,97.2%,99.8%,98.8%,96.8%,94.9%
Cc1ccc(S(=O)(=O)NCCCNc2nccc(-c3c(-c4ccccc4)nc4sccn34)n2)cc1,76.2%,49.4%,78.4%,124%,52%,93.8%,54.1%,58.4%,38.7%,46.6%,26.2%,15.9%,99.3%,18.3%,65%,38.6%,65.2%,82.5%,106%,30.5%
Clc1ccc(/C=C/c2nc(N3CCOCC3)c3nc(Cl)c(Cl)cc3n2)cc1,92.2%,106%,111%,110%,105%,94.1%,95.5%,107%,92.2%,102%,103%,79.3%,113%,110%,117%,97.3%,91.9%,98.6%,106%,96.4%
CC(=O)n1cc([C@H]2CC[C@H](c3cn(C(C)=O)c4ccccc34)c3c2[nH]c2ccccc32)c2ccccc21,75.7%,89.4%,77.6%,70.7%,90.4%,85.3%,65.1%,70%,93.5%,94.5%,93.2%,69.9%,91.4%,70.8%,96.5%,76.9%,80%,92.7%,89.5%,79.1%
Cc1ccc(Nc2ncnc3c2sc2ncccc23)cc1,101%,91.7%,95.9%,103%,97.6%,106%,106%,98.2%,101%,107%,108%,53.8%,107%,103%,88.2%,97.6%,110%,100%,99.5%,101%
CC/C(=C(\c1ccc(O)cc1)c1ccc(OCCN(C)CCN(C)C(=O)CCC(=O)c2c(C)[nH]c(/C=C3\N=C(c4ccc[nH]4)C=C3OC)c2C)cc1)c1ccccc1,80.1%,77%,70.4%,91.3%,58.2%,58.8%,81.9%,76.4%,87.5%,89.8%,46.9%,5.83% (active),55.4%,9.16% (active),66.1%,69.8%,95.9%,63.2%,104%,20.7%
Cc1sc(N=Nc2ccc(N(C)C)cc2)[n+]([O-])c1C,98.4%,92.6%,94.5%,106%,99.3%,74.7%,98.4%,100%,103%,104%,102%,121%,91.2%,96.2%,79.7%,95.7%,106%,100%,105%,99.8%
N=C(N)c1ccc(-c2ccc(-c3ccc(Cl)cc3)o2)nc1,-81.9% (active),-68.2% (active),-94.5% (active),-85.5% (active),-91.6% (active),-87.7% (active),-78.9% (active),-82.8% (active),-85.1% (active),-87.5% (active),-98.4% (active),112%,-66.4% (active),-90% (active),-98.1% (active),-95.6% (active),-85.4% (active),-92.4% (active),-89% (active),-88.3% (active)
O=C(CN1CCOCC1)Nc1ccc(-c2nc3ccccc3s2)cc1,99.5%,95%,100%,106%,99.7%,83.3%,94.5%,93.8%,101%,115%,109%,99.3%,117%,96.8%,111%,110%,98.2%,89.7%,101%,101%
COc1ccc(Cn2cc(COc3cc(/C=C/C(=O)c4cc(OC)c(OC)c(OC)c4)ccc3OC)nn2)cc1,107%,89.4%,52.4%,19.2%,96.4%,45%,41.6%,60.1%,81%,81.9%,88.5%,12%,101%,84.9%,90.3%,94.6%,32.2%,49.2%,96.1%,90.9%
O=C(CN1CCN(c2cc3c(cc2F)c(=O)c(C(=O)O)cn3C2CC2)CC1)Nc1ccc(C(=O)/C=C/c2ccccc2)cc1,24%,57.4%,73.7%,59.4%,7.12% (active),14.9%,10.6%,4.12% (active),23.2%,108%,43.1%,14.2%,51%,55.1%,41.7%,37%,15.2%,26.2%,61.1%,31.8%
CC(C)C[C@H](NC(=O)[C@@H](Cc1ccccc1)n1ccc(Nc2ccccc2)cc1=O)B(O)O,6.41% (active),-72% (active),43.5%,-21.6% (active),8.89% (active),-31.4% (active),-53.7% (active),17%,17.2%,13.8%,35.3%,3.2% (active),-39.1% (active),-24.8% (active),-80.2% (active),-31.6% (active),-20.6% (active),-17.7% (active),-36.6% (active),9.32% (active)
COc1ccc(-n2c(C)cc(-c3ccccc3)c2C)cc1,33.9%,57.3%,93.5%,82.4%,46.8%,24.6%,29.5%,40.7%,35%,39.4%,73.9%,15.6%,36.9%,6.48% (active),10.1%,75.5%,34.1%,62%,40.3%,15.9%
